{"source": "the OligoGym collection", "data": [{"molecular_target": "SEC11C", "test": "pooled miR-30 sensor sort-seq; sequence = guide strand", "conditions": "shRNA", "values": [{"sequence": "ATGAACTTTGATTACTCTGTGA", "sensor-assay potency score (higher = more potent)": -0.369}, {"sequence": "ATCTTTTTCATGAACTTTGATT", "sensor-assay potency score (higher = more potent)": -1.19}, {"sequence": "TTGGAATGTCTCGTCCTTCAAC", "sensor-assay potency score (higher = more potent)": -1.07}, {"sequence": "ATTATTATCTCCTTTAGTCAGA", "sensor-assay potency score (higher = more potent)": -0.731}, {"sequence": "TTACTCTGTGAACTATTGGAAT", "sensor-assay potency score (higher = more potent)": -1.07}]}, {"molecular_target": "SEC22B", "test": "pooled miR-30 sensor sort-seq; sequence = guide strand", "conditions": "shRNA", "values": [{"sequence": "TCGTTGTAACACTTCTTCGATA", "sensor-assay potency score (higher = more potent)": -1.15}, {"sequence": "TAATATAATTCACTTACCCTAA", "sensor-assay potency score (higher = more potent)": -0.417}, {"sequence": "TTCATTTTCAGGACATCTCTTT", "sensor-assay potency score (higher = more potent)": 0.0656}, {"sequence": "TTTCAGGACATCTCTTTTCTTG", "sensor-assay potency score (higher = more potent)": -0.395}, {"sequence": "TTGGATTCTAATACACATCTCT", "sensor-assay potency score (higher = more potent)": 0.391}, {"sequence": "TAGCCTTTGAATCCAATGCTGA", "sensor-assay potency score (higher = more potent)": -0.568}, {"sequence": "TCAATGTAGAGCTTCTTGGTTT", "sensor-assay potency score (higher = more potent)": -0.305}, {"sequence": "TCTAATACACATCTCTGTGAGC", "sensor-assay potency score (higher = more potent)": -0.275}, {"sequence": "TCGAGCACAACTGTCAATGTAG", "sensor-assay potency score (higher = more potent)": 0.24}, {"sequence": "TTCTAATACACATCTCTGTGAG", "sensor-assay potency score (higher = more potent)": 0.118}, {"sequence": "TTTCCTGAAAATATACACCTAC", "sensor-assay potency score (higher = more potent)": 0.224}]}, {"molecular_target": "SEC61B", "test": "pooled miR-30 sensor sort-seq; sequence = guide strand", "conditions": "shRNA", "values": [{"sequence": "TGCAACATAAATACAGAAGCGA", "sensor-assay potency score (higher = more potent)": -0.661}, {"sequence": "ATCTTCTGTGTAGAATCGCCAC", "sensor-assay potency score (higher = more potent)": -0.702}, {"sequence": "ATGTGCAACATAAATACAGAAG", "sensor-assay potency score (higher = more potent)": -1.59}, {"sequence": "TTCTGTGTAGAATCGCCACATC", "sensor-assay potency score (higher = more potent)": -0.647}, {"sequence": "TTCCTCTGCCGGACAGTGGATC", "sensor-assay potency score (higher = more potent)": -1.27}, {"sequence": "ATAACCAATACTGGAACAGGGC", "sensor-assay potency score (higher = more potent)": -0.892}, {"sequence": "AAATGTGCAACATAAATACAGA", "sensor-assay potency score (higher = more potent)": -1.05}, {"sequence": "TGGAACAGGGCCAACTTTGAGC", "sensor-assay potency score (higher = more potent)": -1.17}, {"sequence": "TAAAACAGCAAGCTTACAGAAA", "sensor-assay potency score (higher = more potent)": -1.05}, {"sequence": "TCTTCTGTGTAGAATCGCCACA", "sensor-assay potency score (higher = more potent)": -0.746}, {"sequence": "TAGAATCGCCACATCCCCCCGG", "sensor-assay potency score (higher = more potent)": -0.342}, {"sequence": "TACTGGAACAGGGCCAACTTTG", "sensor-assay potency score (higher = more potent)": -1.5}]}, {"molecular_target": "SEC62", "test": "pooled miR-30 sensor sort-seq; sequence = guide strand", "conditions": "shRNA", "values": [{"sequence": "TTTGTTGGACAGTTGAATCGAA", "sensor-assay potency score (higher = more potent)": 0.088}, {"sequence": "TAAATAAAGCTTCCTCTCCTTT", "sensor-assay potency score (higher = more potent)": -0.505}, {"sequence": "TGACTTTTCCTCACTGTCGGAC", "sensor-assay potency score (higher = more potent)": -0.575}, {"sequence": "TATGTCTTTATCATATTTCATT", "sensor-assay potency score (higher = more potent)": -1.38}, {"sequence": "TTTAAGTCTGCTTTTGGTCCTT", "sensor-assay potency score (higher = more potent)": 0.441}, {"sequence": "TTCAATATGGTAATCAGCCAAC", "sensor-assay potency score (higher = more potent)": -1.13}, {"sequence": "TTCTATAAAATGAAGGACCGAA", "sensor-assay potency score (higher = more potent)": -0.0759}, {"sequence": "TTATGTACAGAATACACTTTAC", "sensor-assay potency score (higher = more potent)": -1.09}, {"sequence": "TTGTTGGACAGTTGAATCGAAG", "sensor-assay potency score (higher = more potent)": -1.44}, {"sequence": "TCCATTTCCACTACTGTGCTGG", "sensor-assay potency score (higher = more potent)": -0.484}, {"sequence": "TAAAGCTTCCTCTCCTTTCTTG", "sensor-assay potency score (higher = more potent)": 0.192}, {"sequence": "TAGTCAACCACAGACTCCCTGG", "sensor-assay potency score (higher = more potent)": -0.485}]}]}
